The values that follow come from PubChem BioAssay AID1851 (National Center for Advancing Translational Sciences (NCATS), 2009).

In all, about 16,000 compounds went through this assay and about 5,800 (36%) were called active. Another 23% or so got no clear call; they are omitted. Calls follow the shape of the dose curve; as a rule, active = well fitted curve in the direction sought with a large enough effect; inconclusive = small, poorly fitted or top-dose-only effect, or effect the other way; inactive = no such curve, though single readings can be large or run the other way. The list shows a part of the results.
% is scaled to controls: 0 for no effect and ±100 for the full control effect.

Chain of Cytochrome P450 2C19 (Homo sapiens) (P33261 whole entry, looked up): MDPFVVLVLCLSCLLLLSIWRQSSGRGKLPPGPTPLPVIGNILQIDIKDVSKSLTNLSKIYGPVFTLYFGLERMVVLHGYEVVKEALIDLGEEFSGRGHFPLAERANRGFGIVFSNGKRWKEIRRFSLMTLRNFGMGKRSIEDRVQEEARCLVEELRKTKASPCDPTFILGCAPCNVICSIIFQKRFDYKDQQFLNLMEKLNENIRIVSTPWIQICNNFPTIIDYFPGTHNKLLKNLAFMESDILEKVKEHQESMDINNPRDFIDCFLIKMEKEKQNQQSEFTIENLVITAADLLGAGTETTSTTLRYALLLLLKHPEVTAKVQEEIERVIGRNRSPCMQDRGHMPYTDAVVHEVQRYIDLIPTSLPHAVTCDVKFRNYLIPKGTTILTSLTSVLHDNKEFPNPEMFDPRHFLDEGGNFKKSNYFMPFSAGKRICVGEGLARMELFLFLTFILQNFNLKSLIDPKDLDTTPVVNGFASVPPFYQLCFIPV

This assay addresses Cytochrome P450 2C19 (Homo sapiens) (UniProt P33261). In words: Cytochrome panel assay with activity outcomes. The conditions noted are these: recombinant CYP, pro-luciferin dealkylation, luminescence, p450-cyp2c19; series mostly up to 57.1 µM.
Consider `CC(=O)OC[C@@H]1O[C@@H](O/N=C2/C[C@@H](O)[C@@H](O)[C@@H]3[C@@H]4C(=O)N(C5CCCCC5)C(=O)[C@H]4CC[C@@H]23)[C@H](OC(C)=O)[C@H](OC(C)=O)[C@@H]1OC(C)=O`, for which the activity, negative = inhibition was 2.25% [at 11.4 µM] (inactive).
What is called AC50 is the concentration giving half of the maximal activity seen. For the molecule `C/C(=N\N=C1\NC(=O)CC(C(=O)O)S1)c1cccs1` (centres undefined), the AC50 entry is “inactive”.
On the same count and under the same terms, the value for `CCOC(=O)CSCC(NC(=O)OC(C)(C)C)C(=O)OCC` (centres undefined) was 10 µM (active).
Still for that read-out and setting: with `O=C(O)CCCC[C@H]1CCSS1` the entry was “inactive”; with `Cn1c(=O)c2c(ncn2CCO)n(C)c1=O`, “inactive”.
Still for that read-out and setting: the value for `CCCCOc1ccc(CNn2c(C)nc3ccccc3c2=O)cc1` was 0.112 µM (active); that for `Cc1c(OCC(F)(F)F)ccnc1CSc1nc2ccccc2[nH]1` was 1.58 µM (active); that for `O=S(=O)(c1ccc(Cl)s1)N1CCc2ccccc2C1` was 0.708 µM (active).
Consider `Cc1noc(C)c1C(=O)N1CCC[C@@]2(CCN(Cc3nccs3)C2)C1`, for which the AC50 result was “inactive”.
On the same count and under the same terms, the value for `Cc1cc(=O)[nH]c(SCC(=O)Nc2nc3c(s2)CCCC3)n1` was 7.94 µM (active).
Same read-out and setting: with `Cc1ccccc1C(=O)N/N=C/c1ccncc1` the figure was 39.8 µM (active).
Still for that read-out and setting: the value for `c1ccc(Cn2c(CN3CCCC3)nc3ccccc32)cc1` was 3.55 µM (active); that for `O=C(c1cc(C(F)(F)F)cc(C(F)(F)F)c1)N1CCC2(CC1)CCN(c1ccccn1)CC2` was “inactive”.
Consider `Cc1cccc(CN2CCN(CC(=O)O)C2=O)c1`, for which the AC50 result was “inactive”.
With `CCOC(=O)Cc1csc(NC(=O)c2c(-c3c(Cl)cccc3Cl)noc2C)n1`, the AC50 is 3.55 µM (active).
Still for that read-out and setting: the value for `O=C(c1cc(C(F)(F)F)cc(C(F)(F)F)c1)N1CCC2(CC1)CCN(c1ccncc1)CC2` was “inactive”.
Consider `O=C(NC12CC3CC(CC(C3)C1)C2)N1CCN(c2nc(-c3ccccc3)cs2)CC1`, for which the AC50 is 2.82 µM (active).
Take `COC(=O)N1CCC2(CCCN(c3ccc(-c4ccccc4)cc3)C2)CC1`: the AC50 result was “inactive”.
Still for that read-out and setting: the value for `CN(C)c1ccc(-c2cncnc2NCCN2CCOCC2)cc1` was 6.31 µM (active).
Still for that read-out and setting: with `O=C(NC1CCCC1)c1cnn2c(C(F)(F)F)cc(-c3ccco3)nc12` the figure was 11.2 µM (active); with `CC(C)(Oc1ccc(CCNC(=O)c2ccc(Cl)cc2)cc1)C(=O)O`, “inactive”; with `COC(=O)N/N=C\C=C\c1ccc2c(c1)OCO2`, “inactive”.
Still for that read-out and setting: the value for `CC(C)(Oc1ccc(Cl)cc1)C(=O)Nc1cccnc1` was 2.51 µM (active).
Regarding `O=c1c(-c2cccc(F)c2)nc2cncnc2n1C1CC1`, the AC50 result was “inactive”.
Take `CCN(CC)CCCNC(=O)CC1Sc2ccccc2NC1=O` (centres undefined): the AC50 entry is “inactive”.
The same measure, in the same setting: with `Cc1cc(C)n(Cc2ccc(NC(=O)c3ccc(COc4ccccc4Br)cc3)cc2)n1` the figure was 3.98 µM (active); with `Cc1ccc(NC(=S)/C(=C(\[O-])c2ccc(C)c([N+](=O)[O-])c2)[n+]2ccccc2)cc1C`, 7.94 µM (active).
The same measure, in the same setting: the value for `COc1ccc(N(CC(=O)Nc2cccc(C)c2)S(=O)(=O)c2c(C)n[nH]c2C)cc1` was 0.794 µM (active); that for `Cc1ccccc1-c1nccc(NCCN2CCOCC2)n1` was 10 µM (active).
For the molecule `CCOc1ccccc1CNCCN1CCOCC1`, the AC50 entry was “inactive”.
For `Cc1c(Nc2ncccc2C(=O)O)cccc1C(F)(F)F`, the activity, negative = inhibition was -12.7% [at 25.6 µM] (inactive).
As for `CCOc1cc(/C=N/NC(=O)CNc2cccc(C)c2)ccc1OC(=O)c1ccccc1`, the AC50 was 10 µM (active).
Still for that read-out and setting: the value for `Cc1cccc(NCCNc2cccc(C)c2)c1` was 2.82 µM (active).
`CC[C@]1(C)CC(=O)NC1=O`: the AC50 result is “inactive”.
Same read-out and setting: the value for `Cc1ccccc1Cn1cnc2c(cnn2C(C)(C)C)c1=O` was 2 µM (active); that for `Cc1cc(=O)c2c(O)c(O)ccc2o1` was “inactive”; that for `O=Nc1c(O)n(Cc2cccc(Cl)c2)c2ccccc12` was 3.55 µM (active).
As to `C[C@H]1/C=C\CC(=O)OC[C@H](C)C(=O)N2CCC[C@@H]2C(=O)OC1`, the activity, negative = inhibition is -9.53% [at 11.4 µM] (inactive).
On to `CN(C)CCCN=c1c2ccccc2n(C)c2[nH]c(=O)n(C)c(=O)c12`, for which the activity, negative = inhibition is 31% [at 11.4 µM] (inactive).
In the case of `CC(C)N1CCN(c2ccc(OC[C@@H]3CO[C@@](Cn4cncn4)(c4ccc(Cl)cc4Cl)O3)cc2)CC1`, the activity, negative = inhibition was 7.39% [at 25.6 µM] (inactive).
Take `OC1(c2ccc(OC(F)F)cc2)CSC(=Nc2cccnc2)N1C1CC1` (centres undefined): the AC50 was 0.0794 µM (active).
Same read-out and setting: the value for `NS(=O)(=O)c1cc2c(cc1Cl)N[C@@H](C(Cl)Cl)NS2(=O)=O` was “inactive”; that for `COc1ccc(OC)c(NC(=O)CC(Cc2ccccc2OC)C(=O)O)c1` (centres undefined) was “inactive”; that for `O=C(NCc1ccccc1)C(c1cccs1)N(Cc1cccs1)C(=O)c1cnccn1` (centres undefined) was 3.55 µM (active).
Still for that read-out and setting: the value for `NCCCNCCCCNCCCN` was 7.94 µM (active).
The same measure, in the same setting: the value for `Cn1c(=O)n(CCC(=O)O)c2ccccc21` was “inactive”; that for `O=C(C1=C(O)C(=O)N(Cc2ccco2)C1c1ccccc1)c1cccs1` (centres undefined) was “inactive”; that for `Cc1ccccc1-c1cc(NCc2ccccc2)ncn1` was 3.16 µM (active).
Take `Cc1cccc(Sc2c([N+](=O)[O-])ncn2C)n1`: the AC50 entry was “inactive”.
On the same count and under the same terms, with `COCCNC(=O)c1ccc2c(c1)nc(C)n2-c1cc(OC)c(OC)c(OC)c1` the entry was “inactive”; with `CCCCCOC(=O)c1c(N)n(CCOC)c2nc3ccccc3nc12`, 14.1 µM (active).
For the molecule `COc1ccc2[nH]cc(CCNc3ncncc3-c3ccccc3CN(C)C)c2c1`, the AC50 is 10 µM (active).
Still for that read-out and setting: with `COc1ccccc1N1CCN(CCN(C(=O)C2CCCCC2)c2ccccn2)CC1` the entry was “inactive”; with `O=c1cc(CO)oc(CN2CCCC2)c1O`, “inactive”.
Same read-out and setting: with `CCOC(=O)CC(=O)CSc1nnc2c(n1)[nH]c1ccccc12` the figure was 14.1 µM (active); with `N[C@@H](CO)C(=O)NNCc1ccc(O)c(O)c1O`, “inactive”.
The same measure, in the same setting: the value for `Cc1ccc2nc(Nc3nc(-c4ccccc4)cc(=O)[nH]3)nc(C)c2c1` was 3.16 µM (active).
Turning to `COc1ccccc1CN1CCCC2(CCN(S(C)(=O)=O)CC2)C1`, the AC50 result is “inactive”.
The same measure, in the same setting: with `CN(C)c1ccc(-c2nccc(Nc3ccc(F)cc3)n2)cc1` the figure was 3.16 µM (active); with `Cc1nc2cnc(Oc3ccccc3)nc2n(C)c1=O`, “inactive”.
With `Cc1nc(SC2CC(=O)N(c3ccc([N+](=O)[O-])cc3)C2=O)nc2c1CCCC2` (centres undefined), the AC50 is 4.47 µM (active).
Same read-out and setting: with `CC(=O)NS(=O)(=O)c1ccc(NC(=S)NC(=O)c2ccco2)cc1` the entry was “inactive”; with `CNC(=O)C(=O)NCCc1ccc(Cl)cc1`, 1.12 µM (active).
On the same count and under the same terms, the value for `COc1ccccc1CNc1ccnc(-c2cccc(C#N)c2)n1` was 3.98 µM (active).
Still for that read-out and setting: the value for `Cc1noc(C)c1-c1nccc(NCc2cccnc2)n1` was 25.1 µM (active); that for `CCOC(=O)c1cnn(-c2ccccc2)c1-n1cccc1C(=O)C(=O)Nc1ccccc1C(F)(F)F` was 7.94 µM (active); that for `CC(=O)NCCNc1ncnc2ccc(-c3ccc(C(=O)N(C)C)cc3)cc12` was “inactive”.
As to `CCC1C(=O)N=C(SCC(=O)Nc2ccc(C(=O)OC)cc2)NC1=O` (centres undefined), the AC50 was 22.4 µM (active).
Still for that read-out and setting: with `COC(=O)[C@H]1C[C@@H]1[C@H](NC(C)=O)c1ccccc1` the entry was “inactive”.
